The source of these data is PubChem BioAssay (Tox21).

Assay [1] concerns the target Thyrotropin receptor (Homo sapiens) (UniProt P16473). Nature of the assay: qHTS assay to identify small molecule agonists of the thyroid stimulating hormone receptor (TSHR) signaling pathway (AID 1224843; calls by dose curve; also: nearly all actives have a fitted effect of over 45% in size). As to conditions: TSHR-HEK293 cells, cAMP HTRF, agonist mode, 30 min; series mostly up to 92.4 µM. A digest of the protocol:
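HEK293 cells stably bearing the thyrotropin receptor were plated at 800 cells/well and challenged with compound (30 min, RT). Accumulated cAMP was quantified via cAMP-d2 competing for cryptate-tagged antibody.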
On the technique in general: In qHTS, concentration-response curves come from the screen itself.

Assay [2] in a line: qHTS assay to identify small molecule agonists of H2AX (AID 1224845; active = well fitted activation curve with a large enough effect in the signal ratio in the repeat runs, not every such curve was filed as active; the % refers to the signal ratio). The settings on record: CHO-K1 phospho-H2AX Ser139 HTRF, 3 h; series mostly up to 154 µM. A digest of the protocol: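 Phospho-H2AX Ser139 measured by HTRF (ex 320 nm; em 665 and 620 nm) after 24 hr antibody incubation. Compounds, 15 concentrations, 0.76% DMSO, were applied to CHO-K1 cells for 3hr at 37C before lysis.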

The nature of assay [3]: qHTS assay to identify small molecule agonists of the hypoxia (HIF-1) signaling pathway (AID 1224846; active = well fitted activation curve with a large enough effect in the signal ratio in the repeat runs, not every such curve was filed as active; the % refers to the signal ratio). As to conditions: HRE-bla ME-180 cells, beta-lactamase ratio, 17 h; series mostly up to 76.8 µM. A digest of the protocol: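 Cell line: CellSensor HRE-bla ME-180; 2,000 cells/well; 0.5% dialyzed FBS; 5 h preincubation; DMSO compound pin transfer; 17 h, 37C, 5% CO2; CCF4-AM added; bla FRET signal scored for activation.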

The nature of assay [4]: qHTS assay to identify small molecule agonists of H2AX - cell viability counter screen (AID 1224847; calls by dose curve;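 also: wild-type CHO-K1 cells; top concentration of the series differs between compounds; nearly all actives have a fitted effect of over 30% in size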). As to conditions: CHO-K1 viability, CellTiter-Glo luminescence, 3 h; series mostly up to 154 µM. A digest of the protocol: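 CHO-K1 cells plated overnight at 37C, then exposed 3 h at 37C to compounds at 15 concentrations (0.76% DMSO final). Viability by CellTiter-Glo luminescence after 30 min at room temperature.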

A short description of assay [5]: qHTS assay to identify small molecule antagonists of the estrogen related receptor (ERR) signaling pathway from Tox21 library (AID 1224848). Also: nearly all actives have a fitted effect of over 50% in size. The settings on record: ERR reporter cell line, luciferase antagonist mode, 18 h; series mostly up to 92.4 µM. A digest of the protocol: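 Reading was by luminescence 30 min after ONE-Glo addition. Before that, ERR cells at 2,000 per well had rested 6 h at 37 C/5% CO2 and then received pin-tooled compounds in DMSO for 18 h at 37 C.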

Assay [6] is described as follows: qHTS assay to identify small molecule agonists of the estrogen related receptor (ERR) signaling pathway from Tox21 library (AID 1224849; calls by dose curve; also: nearly all actives have a fitted effect of over 15% in size). The settings on record: ERR reporter cell line, ONE-Glo luciferase, 18 h; at 92.4 µM (top of the series) unless noted. A digest of the protocol:
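ERR cells, 6 h pre-incubation 37 C/5% CO2; cpd in DMSO pinned; 18 h 37 C; ONE-Glo added, 30 min RT; luminescence read. Agonist mode, qHTS.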

The nature of assay [7]: qHTS RealTime-Glo MT Cell Viability Assay in HepG2 cells - 24 hour (AID 1224867). Also: nearly all actives have a fitted effect of over 50% in size. The settings on record: RealTime-Glo luminescence; series mostly up to 76.8 µM. A digest of the protocol: (§1)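 HepG2 suspension premixed with RealTime-Glo reagents is plated at 600 cells per well and left 5 h at 37 C/5% CO2. Compounds in DMSO then go in, and bioluminescence reflecting viable cell number is recorded over 40 h.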

Assay [8] is described as follows: qHTS RealTime-Glo MT Cell Viability Assay in HEK293 cells - 32 hour (AID 1224868). Also: top concentration of the series differs between compounds; nearly all actives have a fitted effect of over 50% in size. As to conditions: RealTime-Glo luminescence; series mostly up to 76.8 µM. A digest of the protocol:
(§2)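 Reads taken at 0, 8, 16, 24, 32 and 40 h from the same wells. HEK293 cells (600/well) carried RealTime-Glo reagents from seeding, with compound added after a 5 h settle at 37 C.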

Assay [9] is described as follows: A CellTox Green Cytotoxicity Assay to monitor cytotoxicity in HEK293 cells - 0 hour (AID 1224869). Also: nearly all actives have a fitted effect of over 50% in size. As to conditions: CellTox Green fluorescence; series mostly up to 76.8 µM. A digest of the protocol: (§3)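 Nonlytic real-time cytotoxicity: HEK293 + CellTox Green reagent plated, 5 h preincubation, pintool compound addition (23 nL in DMSO), 37 C for 40 h, fluorescence measured at successive time points.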

Assay [10] is described as follows: qHTS RealTime-Glo MT Cell Viability Assay in HepG2 cells - 40 hour (AID 1224870). Also: nearly all actives have a fitted effect of over 50% in size. Also: potency is read from the fitted curve at half-maximal effect. The settings on record: RealTime-Glo luminescence; series mostly up to 76.8 µM. A digest of the protocol:
(§4)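 Real-time viability: cells seeded at 600 per well together with NanoLuc and cell-permeant prosubstrate, compounds added after 5 h incubation. Luminescence tracked at 0, 8, 16, 24, 32 and 40 h of exposure.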

The nature of assay [11]: A CellTox Green Cytotoxicity Assay to monitor cytotoxicity in HEK293 cells - 40 hour (AID 1224871). Also: nearly all actives have a fitted effect of over 45% in size. The settings on record: CellTox Green fluorescence; series mostly up to 76.8 µM. A digest of the protocol:
as §3

Assay [12] can be described thus: qHTS RealTime-Glo MT Cell Viability Assay in HEK293 cells - 16 hour (AID 1224872). The settings on record: RealTime-Glo luminescence; series mostly up to 76.8 µM. A digest of the protocol: as §2
The nature of assay [13]: qHTS RealTime-Glo MT Cell Viability Assay in HepG2 cells - 8 hour (AID 1224873). Also: nearly all actives have a fitted effect of over 55% in size. The settings on record: RealTime-Glo luminescence; series mostly up to 76.8 µM. A digest of the protocol:
as §4

Assay [14] in a line: qHTS RealTime-Glo MT Cell Viability Assay in HEK293 cells - 40 hour (AID 1224874). Also: nearly all actives have a fitted effect of over 50% in size. The settings on record: RealTime-Glo luminescence; max response: stronger effect = lower value. A digest of the protocol:
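Cells were seeded together with NanoLuc luciferase and a prosubstrate that viable cells reduce to a luciferase substrate. After a 5 h incubation at 37 C/5% CO2, compounds were added and luminescence was measured repeatedly during 40 h of treatment.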

The nature of assay [15]: A CellTox Green Cytotoxicity Assay to monitor cytotoxicity in HEK293 cells - 24 hour (AID 1224875). Also: nearly all actives have a fitted effect of over 45% in size. The settings on record: CellTox Green fluorescence; series mostly up to 76.8 µM. A digest of the protocol: as §3
Assay [16] in a line: A CellTox Green Cytotoxicity Assay to monitor cytotoxicity in HepG2 cells - 16 hour (AID 1224876). Also: nearly all actives have a fitted effect of over 45% in size. The settings on record: CellTox Green fluorescence; series mostly up to 76.8 µM. A digest of the protocol: (§5)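 Read-out is fluorescence of a cyanine dye excluded from live cells that stains DNA of dead HepG2 cells, with signal proportional to cytotoxicity. Plates were read at 0, 8, 16, 24, 32 and 40 h after compound addition.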

A short description of assay [17]: qHTS RealTime-Glo MT Cell Viability Assay in HepG2 cells - 32 hour (AID 1224877). Also: nearly all actives have a fitted effect of over 55% in size. The settings on record: RealTime-Glo luminescence; series mostly up to 76.8 µM. A digest of the protocol: as §1
Assay [18] is described as follows: A CellTox Green Cytotoxicity Assay to monitor cytotoxicity in HepG2 cells - 24 hour (AID 1224878). Also: nearly all actives have a fitted effect of over 45% in size. As to conditions: CellTox Green fluorescence; series mostly up to 76.8 µM. A digest of the protocol: as §5
Assay [19] can be described thus: A CellTox Green Cytotoxicity Assay to monitor cytotoxicity in HepG2 cells - 40 hour (AID 1224879). Also: nearly all actives have a fitted effect of over 40% in size. As to conditions: CellTox Green fluorescence; series mostly up to 76.8 µM. A digest of the protocol: as §5

Structures are written as SMILES. Unmarked numbers belong to inactive results. Inconclusive results are not listed. Active and inactive are the calls of the source. Unless noted, calls follow the shape of the dose curve; as a rule, active = well fitted curve in the direction sought with a large enough effect in the repeat runs; inconclusive = weak or mixed curves; inactive = no such curve, though single readings can be large; an effect the other way counts as inactive or inconclusive.
% is scaled to controls: 0 for no effect and ±100 for the full control effect.

Sequence of Thyrotropin receptor (Homo sapiens) (P16473 whole entry, looked up): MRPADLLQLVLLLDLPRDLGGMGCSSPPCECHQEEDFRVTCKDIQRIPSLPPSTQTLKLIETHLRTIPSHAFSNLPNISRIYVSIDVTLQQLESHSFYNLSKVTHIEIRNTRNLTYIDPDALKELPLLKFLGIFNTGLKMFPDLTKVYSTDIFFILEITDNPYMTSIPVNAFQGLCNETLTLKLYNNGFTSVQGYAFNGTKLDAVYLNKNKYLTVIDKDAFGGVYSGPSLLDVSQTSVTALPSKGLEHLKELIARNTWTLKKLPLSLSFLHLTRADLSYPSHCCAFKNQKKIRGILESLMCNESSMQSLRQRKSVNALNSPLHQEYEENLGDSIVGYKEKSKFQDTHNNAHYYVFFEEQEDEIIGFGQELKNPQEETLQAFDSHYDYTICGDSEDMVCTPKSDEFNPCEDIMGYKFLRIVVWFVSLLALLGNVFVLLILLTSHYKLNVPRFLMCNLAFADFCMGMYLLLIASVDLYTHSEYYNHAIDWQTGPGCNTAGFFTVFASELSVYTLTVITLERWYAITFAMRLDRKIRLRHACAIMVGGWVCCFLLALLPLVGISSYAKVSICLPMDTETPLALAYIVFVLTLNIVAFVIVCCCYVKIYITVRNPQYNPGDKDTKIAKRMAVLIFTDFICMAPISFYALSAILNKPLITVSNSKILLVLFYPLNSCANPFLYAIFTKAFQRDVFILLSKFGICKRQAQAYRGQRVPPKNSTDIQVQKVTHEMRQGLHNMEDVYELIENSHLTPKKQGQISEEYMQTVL

Consider `COC[C@@H](NC(C)=O)C(=O)NCc1ccccc1`, for which the Potency entry in [1], in assay [4], in assay [5], in assay [7], in assay [8] and in [10] was “inactive” each time. In addition, the Potency entry in assay [11], in assay [12], in assay [15], in [16], in [17] and in [18] was “inactive” each time. For the same molecule, the Potency result in [19] is “inactive”. Besides, the molecule was called inactive in [2], in assay [3], in [9] and in [13]. In addition, the activity change, positive = activation in assay [6] was 4.5% [at 42.5 µM]. The max response in assay [14] was 5.22%.

In the case of `ClC(Cl)(Cl)Cl`, the Potency result in assay [1], in assay [4], in assay [5], in assay [7], in [10] and in assay [11] was “inactive” throughout. Moreover, the Potency entry in [12], in assay [15], in [16], in assay [17], in assay [18] and in [19] was “inactive” each time. Besides, the call in assay [2], in [3], in assay [9] and in assay [13] was inactive. Also, in assay [6], the activity change, positive = activation is -3.58%. In addition, the max response in [14] is 2.56%.

Turning to `O=C(O)C(Br)(Br)Br`, the Potency entry in [1], in assay [4], in [5], in assay [7], in assay [8] and in assay [11] was “inactive” each time. For the same molecule, the Potency entry in [12], in assay [15], in [16], in [18] and in assay [19] was “inactive” throughout. Besides, the call in [2], in [3], in assay [9] and in assay [13] was inactive. In addition, the activity change, positive = activation in assay [6] was 0.595%. For the same molecule, in assay [10], the Potency is 49 µM (active).

Regarding `CCOC(=O)c1ncn2c1CN(C)C(=O)c1c(I)cccc1-2`, the Potency result in [1], in assay [4], in [7], in [8], in assay [10] and in assay [11] was “inactive” each time. Further, the Potency result in assay [12], in assay [15], in assay [16], in assay [17], in assay [18] and in assay [19] was “inactive” throughout. Besides, the outcome in assay [3], in assay [9] and in assay [13] was inactive.

In the case of `O=[N+]([O-])c1cccc(CCl)c1`, the Potency entry in assay [1], in [4], in assay [5], in assay [7], in assay [8] and in [10] was “inactive” in each case. For the same molecule, the Potency result in [11], in assay [12], in [15], in assay [16], in assay [17] and in [18] was “inactive” in each case. For the same molecule, the Potency entry in assay [19] is “inactive”. The outcome in assay [2], in assay [3], in assay [9] and in assay [13] was inactive. Besides, in assay [6], the activity change, positive = activation was -0.166%.

Regarding `CC(=O)CN(CC(C)=O)N=O`, the Potency entry in assay [1], in assay [4], in [5], in assay [7], in [8] and in assay [10] was “inactive” each time. The Potency entry in assay [11], in assay [12], in [15], in assay [16], in assay [17] and in assay [18] was “inactive” in each case. Besides, in [19], the Potency entry is “inactive”. For the same molecule, the result in assay [2], in assay [3], in assay [9] and in assay [13] was inactive. Moreover, the activity change, positive = activation in assay [6] is -3.56%. The max response in assay [14] is 5.04%.

`O=C(O)C(F)(F)C(F)(F)C(F)(F)C(F)(F)C(F)(F)C(F)(F)F`: the Potency result in assay [1], in [4], in [7], in assay [8], in assay [10] and in assay [11] was “inactive” each time. Further, the Potency result in assay [12], in assay [15], in assay [16], in assay [17] and in [18] was “inactive” each time. For the same molecule, the outcome in [2], in assay [9] and in assay [13] was inactive. Moreover, in assay [14], the max response is -16.5%.

Take `CC(Cc1ccccc1)NCCCCl` (stereo not drawn): the Potency entry in [1], in [4], in assay [7], in assay [8], in assay [10] and in assay [11] was “inactive” each time. The Potency entry in assay [12], in assay [15], in [16], in [17], in assay [18] and in assay [19] was “inactive” in each case. The call in assay [2], in assay [3], in assay [9] and in assay [13] was inactive. The max response in assay [14] is 5.94%.
